# Laboratory results as given in PubChem BioAssay AID1159614 (National Center for Advancing Translational Sciences (NCATS), 2016).
# The campaign covered roughly 45,000 compounds. About 65 (0.1%) were called active. This is one part of a sample in which actives are shown more often than they occur. Calls come from the whole dose curve; as a rule, active = well fitted activation curve with a large enough effect; inconclusive = small, poorly fitted or top-dose-only effect; inactive = no such curve, though single readings can be large or run the other way.
# Target: Galactocerebrosidase (Homo sapiens) (UniProt P54803)
# Sequence (P54803 whole entry G286D): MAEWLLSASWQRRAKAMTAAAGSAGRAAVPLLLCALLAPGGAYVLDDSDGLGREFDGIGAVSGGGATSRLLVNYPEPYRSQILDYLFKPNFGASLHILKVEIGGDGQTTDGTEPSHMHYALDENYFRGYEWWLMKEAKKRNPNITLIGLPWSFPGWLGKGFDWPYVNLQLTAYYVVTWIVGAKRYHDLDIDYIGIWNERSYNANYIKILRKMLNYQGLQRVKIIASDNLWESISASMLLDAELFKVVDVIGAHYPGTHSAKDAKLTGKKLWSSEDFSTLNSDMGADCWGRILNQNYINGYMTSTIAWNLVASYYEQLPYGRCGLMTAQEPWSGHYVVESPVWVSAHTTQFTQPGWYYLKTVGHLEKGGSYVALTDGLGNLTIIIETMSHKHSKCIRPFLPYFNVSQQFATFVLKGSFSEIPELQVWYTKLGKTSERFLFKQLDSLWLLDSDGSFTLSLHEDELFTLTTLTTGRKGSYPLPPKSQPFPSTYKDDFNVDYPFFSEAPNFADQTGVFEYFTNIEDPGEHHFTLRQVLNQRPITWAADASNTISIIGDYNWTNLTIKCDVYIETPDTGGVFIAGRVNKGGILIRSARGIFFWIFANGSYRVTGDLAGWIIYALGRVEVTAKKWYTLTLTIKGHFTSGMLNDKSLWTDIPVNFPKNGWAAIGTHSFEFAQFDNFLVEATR
# Assay: A Novel Cell-Based Assay to Identify Small Molecules for B -Galactocerebrosidase; note: 0% is about no effect; nearly all actives have a fitted effect of over 65% in size
# Settings: 145M-Twi-hGALC-G270D cells (Twitcher mouse brain line with human GALC G270D), HMU-beta-Gal fluorescence, 48 h; series mostly up to 57.5 µM; activation: at the top concentration
# Text: Lysosomal storage diseases (LSDs) are caused by genetic mutations in genes encoding proteins important for normal lysosomal function. Globoid cell leukodystrophy (GLD), mostly known as Krabbe disease, is a prototype of the neurological LSDs caused by deficiency of beta-galactocerebrosidase (GALC). In brain specimens of GLD patients, psychosine levels are substantially elevated. At elevated concentrations, psychosine becomes cytotoxic to neuronal cells, particularly to oligodendrocytes (OLG), neural cells responsible for myelin formation. Therefore, the biochemical disturbances in GLD are manifested by different degrees of brain demyelination resulting in a broad spectrum of neurological manifestations. Most of the FDA-approved therapies are based on enzyme replacement therapeutic (ERT) agents, which treat non-neurological symptoms of Gaucher disease, Fabry disease, few mucopolysaccharidoses and Pompe disease. Unfortunately, in GLD, a primarily neurological LSD, ERT agents, as large molecular weight molecules unable to cross the blood-brain barrier, which makes this an inefficacious therapeutic approach. In GLD, increasing the residual GALC activity just above the critical threshold (~10% of wild type enzymatic activity), the cytotoxic levels of psychosine will be reduced, avoiding the OLGs apoptosis and the subsequent demyelination process. This will translate in disease stabilization and amelioration of GLD patient symptoms.
# A cell-based assay in 1,536-well plate format was developed to implement a quantitative high-throughput screening (qHTS) assay using GLD-disease relevant cells to identify small molecules that produce enhancements of the residual enzymatic activity levels of mutants GALC found and prevalent in GLD patients. Compounds that are active may therefore have some therapeutic application for GLD. After the treatment of live cells for a determined period, using a fluorescent GALC specific substrate, the mutant residual GALC activity is measured. This cell-based qTHS assay was used to screen part of the MLPCN library for small molecule able to increase the mutant GALC enzymatic activity. In this assay, increased fluorescent signal corresponds to enhanced levels of mutant GALC residual enzymatic activity. Activation is the desired outcome for this assay.
# NIH Chemical Genomics Center [NCGC]
# NIH Molecular Libraries Probe Centers Network [MLPCN]
# Assay Submitter (PI): Gustavo Maegawa MD,PhD, University of Florida, Gainesville, FL
# 2)#Two cell lines were established for the assay: 145M-Twi-hGALC-G270D (brain-derived Twitcher cell line stably expressing human GALC-G270D) and 145M-Twi-hGALC-WT (same 145M-Twi stably expressing human GALC wild type). The Twitcher is the murine C57B/6 model for GLD with naturally occurring homozygous nonsense GALC mutation. The 145M-Twi cell line was established at Maegawa lab (Ribbens J et al 2014).
# a.#Media: DMEM/F12 (1:1) with 10% fetal bovine-serum (FBS) with penicillin/streptomycin (PS-1X - 100 I.U./mL of penicillin+100 ug/mL of streptomycin).
# b.#The 6-Hexadecanoylamino-4-methylumbelliferyl-b-D-galactoside (HMU-B-gal) substrate was prepared as per Wiederschain et al 1992. Using 20-mL borosilicate tubes, 2.20 mg of HMU-b-Gal was added in each tube to prepare substrate-film with a final air-nitrogen stream evaporation to remove all diluent solvents.
# c.#The HMUb-Gal substrate buffer consists of 0.2 M Na2HPO4 (sodium phosphate dibasic)/ 0.1 M Citric Acid with the pH adjusted to 5.2 using HCl. Sodium Azide at 0.02% and Sodium Taurocholate (NaTC) at 1 mg/mL were added to this substrate buffer.
# d.#The HMU-b-Gal stopping buffer consist of 0.5 M NaHCO3 (sodium bicarbonate) /0.5 M Na2CO3 (sodium carbonate). […] Triton X-100 at 0.25% was added.
# 4)#Preparation of HMU-b-Gal substrate tubes
# Adding 18.6 mL of the HMUb-Gal substrate buffer to each 20-mL tube (2.20 mg of HMU-b-Gal) will reach a concentration of 0.2 mM. Vortex well the tube until the solution is fully homogenized (clear cloudy solution). […]
row,Compound,activation
1,CCc1ccc(NC(=O)c2sc3nc4c(cc3c2N)CN(CC)CC4)cc1,-6.64% (inactive)
2,Cc1nn(C)c2c1c(C(F)(F)F)cc(=O)n2C(C)C(=O)NCc1ccc(Cl)cc1 (configuration not stated),-22.1% (inactive)
3,Cc1cc(C)cc(OCC(=O)Nc2nc(-c3ccc(F)cc3)ns2)c1,5.22% (inactive)
4,COc1ccc(S(=O)(=O)N2CCN(c3ccc(F)cc3)CC2)cc1-c1noc(C)n1,-17.9% (inactive)
5,CCNC(=O)c1cc2n(n1)CCCN(Cc1ccc(C)cc1)C2=O,2.77% (inactive)
6,CCC(=O)Nc1cccc(C(=O)OCc2cc(=O)n3nc(CC)sc3n2)c1,-6.34% (inactive)
7,CC(=O)Nc1c(C)nn(-c2ccccc2)c1N1CCC(C(=O)Nc2cc(Cl)ccc2C)CC1,1.89% (inactive)
8,Cc1cccc(N2CCN(C(=O)CCSCc3ccccc3F)CC2)c1C,-9.85% (inactive)
9,Cc1cccc(NC(=O)Cn2c(=O)n(CCC(C)C)c(=O)c3cccnc32)c1,-14% (inactive)
10,Cc1nc(N2CCOCC2)c2c(C(=O)NCc3cccc(Cl)c3)c(C)oc2n1,-10.9% (inactive)
11,COC(=O)c1ccc(NC(=O)CCc2c(C)nc3c(c(C)nn3-c3ccc(C)cc3)c2C)cc1,-11.7% (inactive)
12,COc1ccc(NC(=O)CSc2nccn2Cc2ccc3c(c2)OCO3)cc1,-12.6% (inactive)
13,CCN(C(=O)c1sc2cc(OC)ccc2c1Cl)c1ccccc1,-1.23% (inactive)
14,Brc1cccc(-c2nnn3c2nc(NC2CCCCC2)c2ccccc23)c1,-7.7% (inactive)
15,COc1ccc2cc(CNc3ccc(OC)c(OC)c3)c(=O)n(CC(=O)Nc3ccccc3F)c2c1,-18.6% (inactive)
16,COc1ccccc1-c1nnc(SCC(N)=O)o1,-6.59% (inactive)
17,COc1cccc2c1cc1c(=O)n(CC(=O)N3CCN(c4cccc(Cl)c4)CC3)nc(C)n12,-10.9% (inactive)
18,COc1ccccc1CN1CCC(CNC(=O)c2cnn(-c3cccc(Cl)c3)c2C2CCN(C(=O)OC(C)(C)C)CC2)CC1,-20.3% (inactive)
19,Cc1cccc(CC(=O)N2CC(=O)Nc3ccc(F)cc3C2c2ccccc2)c1 (configuration not stated),-6.7% (inactive)
20,COc1ccc(CNC(=O)CSc2n[nH]c(-c3ccc(F)cc3)n2)cc1,3.05% (inactive)
21,COc1cccc(C2C(C(=O)Nc3ccc(C)cc3C)=C(C)Nc3c(C(=O)Nc4ccccc4)cnn32)c1 (configuration not stated),-4.64% (inactive)
22,O=C(Nc1ccccc1Br)c1cc(CN2CCCC2)on1,8.06% (inactive)
23,Cc1cc(C)c(NC(=O)CSc2nc3nccnc3c(=O)n2CCc2c[nH]c3ccccc23)c(C)c1,-6.62% (inactive)
24,O=C(Nc1ccccc1Cl)N1CCC(CN2CCCC2)CC1,-6.85% (inactive)
25,CCc1ccc(NC(=O)CCS(=O)(=O)c2cc3c(cc2Cl)NC(=O)CO3)cc1,2.42% (inactive)
26,CC(=O)OC1=C(C(C)=O)N(Cc2ccccc2)S(=O)(=O)c2ccccc21,-7.78% (inactive)
27,Cc1cccc(NC(=O)Cn2c(C(F)(F)F)nc3ccccc32)c1C,5.17% (inactive)
